Hits are enriched below; roughly 0.95% of the tested compounds scored in any of these assays.
TexasRed autofl: compounds fluorescent in Texas Red spectral region; Compound fluorescence, Texas Red channel, 547/618 nm; active compounds read high; max dye-equivalent concentration, M; 59,000 tested, 0.06% active; AID 587; in the data active = max dye-equivalent concentration above about 10 nM; inconclusive = between about 1.1 nM and that limit
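Compound fluorescence was read after 15 min at room temperature in 100 mM Tris, pH 8.0, using 547 nm excitation and 618 nm emission across a concentration series. It was expressed as Texas Red dye-equivalent concentration from an on-plate standard curve.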
Resorufin autofl: compound fluoresces in the resorufin spectral region; 59,000 tested, 0.04% active; max dye-equivalent concentration, M; Compound fluorescence, resorufin region 547/598 nm, buffer; active compounds read high
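Compounds in 100 mM Tris buffer, pH 8.0, incubated 15 min at room temperature, then read with 547 nm excitation and 598 nm emission filters. Fluorescence was converted to dye-equivalent concentration using an on-plate six-point resorufin standard curve.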
Fluorescein autfl: fluorescein region autofluorescence; max fluorescein-equivalent concentration, M; Compound autofluorescence, 480/540 nm, fluorescein-equivalent; active compounds read high; AID 593; 59,000 tested, 0.91% active; in the data active = max fluorescein-equivalent concentration above about 10 nM; inconclusive = between about 1.1 nM and that limit
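Compounds (23 nL) in 100 mM Tris pH 8.0, 15 min at room temperature, then fluorescence read at 480 nm excitation/540 nm emission. Signal converted to fluorescein-equivalent concentration from an on-plate fluorescein standard curve.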
A488 autofl: compound fluoresces in the A488 spectral region. compound autofluorescence, A488 spectral region, dye equivalency; Compound Type: qHTS ECL - MLSMR. max dye equivalency, M. 59,000 tested, 0.1% active
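Compound autofluorescence was read in 100 mM Tris pH 8.0 after 15 min at room temperature, ex 480 nm/em 540 nm. Intensities were converted to A488 dye-equivalent concentration using an on-plate six-point A488 standard curve.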
A647 fluor: compound autofluorescence in A647 spectral region; Compound fluorescence, A647 channel (570/671 nm), Tris buffer; AID 592; max dye-equivalent concentration, M; 59,000 tested, under 10 active;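 also: values scaled relative to a standard on each plate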
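Compound fluorescence was measured in 100 mM Tris buffer, pH 8.0, after 15 min at room temperature, using 570 nm excitation and 671 nm emission filters. Signal was normalized to a per-plate Alexa 647 standard curve and expressed as dye-equivalent concentration at each compound concentration.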
Rhodamine autofl: rhodamine region autofluorescence; Rhodamine-region fluorescence, 547/598 nm, Tris buffer; active compounds read high; max dye-equivalent concentration, M; 59,000 tested, 0.05% active; AID 594; in the data active = max dye-equivalent concentration above about 11 nM; inconclusive = between about 1.1 nM and that limit
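Compounds in 100 mM Tris buffer, pH 8.0, were incubated 15 min at room temperature, then read at 547 nm excitation and 598 nm emission. Fluorescence was normalized against a per-plate six-point rhodamine standard curve as dye-equivalent concentration.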
* hit, by the source's call; i = inactive; u = inconclusive; ! = not confirmed by another sample. Unless noted, no rule for the calls is given here.

SMILES	TexasRed autofl	Resorufin autofl	Fluorescein autfl	A488 autofl	A647 fluor	Rhodamine autofl
Cn1c(=O)c(NCCO)c2c3c(cccc31)C(=O)c1ccccc1-2	u	5.2e-08M*	2.5e-05M*	1.3e-06M*	3.4e-09	8.5e-08M*
COc1cc(OC)cc([C@H](CNc2ncnc3c2ncn3[C@@H]2O[C@@H](CO)[C@H](O)[C@@H]2O)c2ccccc2C)c1	i	i	u	i	3.3e-08	i
O=C(NC1=NCCS1)C1Cc2ccccc2CN1C(=O)c1ccccc1 (stereo not drawn)	u	i	i	i	7e-09	i
Cc1oc(C)c2c(=O)ccc3c(c12)OC(N)=C(C#N)C3c1ccccc1 (stereo not drawn)	i	i	1.1e-08M*	i	1e-09	i
OC(Cc1ccccc1)(Cc1ccccc1)c1ccccc1	i	i	u	i	4.9e-09	i
N#[N+]c1ccc(Nc2ccccc2)cc1	i	i	1.3e-08M*	i	1e-09	i
O=C1NC(=O)C(c2ccccc2)(c2ccccc2)N1	i	i	u	i	1e-09	i
Cn1cc(C2=C(c3ccc(Cl)cc3Cl)C(=O)NC2=O)c2ccccc21	i	u	5e-07M*	2.7e-08M*	1.8e-09	u
CC1=c2c(oc3cc(O)c(Nc4c(C)cc(O)cc4O)c(C)c23)=CC(=O)C1=Nc1c(C)cc(O)cc1O	2.6e-07M*	7.4e-08M*	1.5e-08M*	i	9.9e-08	1.2e-07M*
CC(C)(C)OC(=O)N1CC=C2C(C#N)=C(N)C(C#N)(C#N)C(c3cccs3)C2C1 (stereo not drawn)	i	i	1.8e-08M*	i	4.1e-08	i
Cn1cnnc1Sc1nc2ccccc2nc1NS(=O)(=O)c1ccccc1	i	i	u	i	7e-09	i
O=C1O/C(=C\Br)CC[C@@H]1c1cccc2ccccc12	i	i	u	i	6.4e-08	i
O=C(CN1C(=O)c2cccc3cccc1c23)N1CCN(c2ccccc2)CC1	i	i	i	i	2.9e-09	i
COc1cccc2c1C(=O)c1c(O)c3c(c(O)c1C2=O)C[C@](O)(C(=O)CO)C[C@H]3O[C@@H]1C[C@H](N)[C@H](O)[C@H](C)O1	9.5e-08M*	7.2e-08M*	3e-07M*	1.3e-08M*	2.1e-08	9.8e-08M*
COc1ccc(-c2cc([C@H](O)[C@@H]3CCCCN3)c3ccccc3n2)cc1	i	i	i	i	1e-09	i
Nc1nc(Nc2ccccc2)nc2c1ncn2[C@@H]1O[C@@H](CO)[C@H](O)[C@@H]1O	u	i	u	i	3.1e-09	i
N#CC(=C(/N)Sc1ccccc1N)/C(C#N)=C(/N)Sc1ccccc1N	i	i	u	i	4.9e-09	i
COc1ccc2nc(N3CCCCC3)c(C#N)cc2c1	u	i	1.5e-08M*	i	3.4e-09	i
O=C(COC(=O)CCc1c[nH]c(=O)[nH]1)Nc1ccccc1	i	i	1.8e-08M*	i	1e-09	i
CCOc1ccccc1C1C(C#N)=C(N)SC(N)=C1C#N	i	i	1.3e-08M*	i	9e-09	i
Cc1ccc(/C=c2\s/c(=C(/C#N)C(=O)N3CCCC3)n(Cc3ccco3)c2=O)s1	u	i	6.4e-08M*	u	1.1e-08	i
CN1CCN(C(=O)CSc2nc(-c3cccs3)cc(-c3cccs3)c2C#N)CC1	u	i	2e-08M*	i	2.6e-08	i
CCc1c(C)c(C#N)c2nc3ccccc3n2c1-n1nc(C)cc1C	i	i	u	i	5.9e-08	i
CN1/C(=C\P(=O)(N(C)C)N(C)C)C(C)(C)c2ccccc21	4.7e-08M*	1e-08M*	u	i	1e-09	1.2e-08M*
COc1cc([C@@H]2[C@H]3CN(C)CC=C3C(C#N)=C(N)C2(C#N)C#N)cc2c1OCO2	i	i	1.1e-08M*	i	5.1e-08	i
SMILES	TexasRed autofl	Resorufin autofl	Fluorescein autfl	A488 autofl	A647 fluor	Rhodamine autofl
Cc1cccc(C)c1OC[C@@H](N)C(C)C	i	i	u	i	1e-09	i
CCCCNc1c(CN)cnc2cc(Cl)ccc12	i	i	u	i	1e-09	i
COc1cc(/C=C\C(=O)CC(=O)/C=C\c2ccc(O)c(OC)c2)ccc1O	i	i	u	i	1e-09	i
O=C(O)c1ccc2c(c1)NC(=O)C(N1CCCC1)S2 (stereo not drawn)	i	i	1.1e-08M*	i	4.1e-08	i
Cc1cccn2c(=O)c3cc(C#N)c(=NC(=O)c4ccncc4)n(CCCOC(C)C)c3nc12	u	i	1.7e-08M*	i	3e-09	i
CC1(C)[C@@H]2CC[C@@](C)(C2)[C@H]1OC(=O)c1ccccc1C(=O)O	i	i	u	i	5.4e-08	i
C=CCn1c(O)c(CN2CCN(Cc3ccccc3)CC2)c(C)c(C#N)c1=O	i	i	2.1e-08M*	i	1e-09	i
O=C(/C=C\c1ccc(O)c(O)c1)OCCc1ccccc1	i	i	u	i	4.1e-08	i
O=S(=O)(Nc1nc2ccccc2nc1N1CCN(c2ccccn2)CC1)c1ccc(Cl)cc1	i	i	1.7e-08M*	i	1e-09	i
COc1ccc(CCNC[C@H](O)c2ccc(O)cc2)cc1OC	i	i	u	i	4.6e-09	i
COc1cccc(C2C3CN(C)CC=C3C(C#N)=C(N)C2(C#N)C#N)c1OC (stereo not drawn)	i	i	5.2e-08M*	u	2.6e-08	i
COCCn1c(=O)c(-c2ccc(OC)cc2)nc2cnc(Nc3cccc(OC)c3)nc21	i	i	1e-08M*	i	3.4e-09	i
O=S(=O)(NC1CCCCCC1)c1cccc2cccnc12	i	i	i	i	4.9e-09	i
CC(C)c1nnc(NC(=O)CCC(=O)NCc2ccc3c(c2)OCO3)s1	i	i	1.3e-07M*	u	2.2e-09	i
COc1ccccc1NC(=O)CC1Nc2ccccc2NC1=O (stereo not drawn)	i	i	i	i	4.7e-09	i
CN1CCc2c(sc(/N=C/c3ccco3)c2C(N)=O)C1	i	i	2.5e-08M*	u	8.6e-09	i

Screening data: PubChem, National Center for Advancing Translational Sciences (NCATS)
